BAZ2B inh: blocks human BAZ2B | hit rate 4.4% among 360,000 | AID 504333 | Potency, µM (top dose mostly 114 µM), most hits filed as inhibitors | AlphaScreen BAZ2B-H3K14Ac peptide displacement | Q9UIF8; also: nearly all actives have a fitted effect of over 60% in size
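Complex of BAZ2B and biotin-H3K14Ac (50 nM apiece) forms over 30 min at RT, then faces library compounds up to 110 uM for another 30 min; AlphaScreen beads added, 20 min dark incubation, luminescence read.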
PLK1 PBD inh: PLK1 (human) polo-box domain binding inhibition; P53350; Potency, µM, usual class: inhibitors; hit rate 2.8% among 360,000; AID 720504; Plk1 PBD binding of FITC phosphopeptide, fluorescence polarization; also: series mostly up to about 57 µM; nearly all actives have a fitted effect of over 65% in size
JMJD2A Tudor inh: inhibitors of human JMJD2A Tudor domain. O75164. AlphaScreen JMJD2A-Tudor / H3K4me3 peptide binding. Potency, µM (top dose mostly 114 µM), most hits filed as inhibitors. hit rate 4.4% among 390,000; also: nearly all actives have a fitted effect of over 50% in size
HP1b chromo inh: inhibitors of HP1-beta chromodomain binding to methylated histone tails | AlphaScreen HP1-beta / biotin-H3K9me3 peptide binding | Potency, µM (series often up to 114 µM), hits mostly inhibitors | hit rate 0.56% among 390,000 | AID 540317; also: nearly all actives have a fitted effect of over 70% in size
Target sequence (P83916 whole entry, looked up): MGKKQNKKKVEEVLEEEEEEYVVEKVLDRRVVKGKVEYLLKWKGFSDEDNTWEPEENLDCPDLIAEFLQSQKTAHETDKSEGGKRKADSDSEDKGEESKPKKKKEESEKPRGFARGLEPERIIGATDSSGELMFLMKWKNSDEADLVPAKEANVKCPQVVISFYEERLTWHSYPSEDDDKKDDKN
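AlphaScreen: HP1-beta (50 nM) preformed 30 min with biotin-H3(1-18)K9me3 peptide (50 nM) in PBS pH 7.4, 0.01% Tween-20. Compound added for 30 min at RT, then streptavidin donor/nickel chelate acceptor beads (10 ug/mL) for 30 min.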
PI5P4Ka inh: blocks human PI5P4K alpha kinase activity; P48426; PI5P4Kalpha enzyme, ADP-Glo luminescence, 60 min; active compounds read low; max response, %; hit rate 1.2% among 330,000; AID 652105; active = max response of -50% or lower; inconclusive = between -30% and -50%; inactive = -30% or higher; also: value at the top dose of about 77 µM
Target sequence (P48426 whole entry, looked up): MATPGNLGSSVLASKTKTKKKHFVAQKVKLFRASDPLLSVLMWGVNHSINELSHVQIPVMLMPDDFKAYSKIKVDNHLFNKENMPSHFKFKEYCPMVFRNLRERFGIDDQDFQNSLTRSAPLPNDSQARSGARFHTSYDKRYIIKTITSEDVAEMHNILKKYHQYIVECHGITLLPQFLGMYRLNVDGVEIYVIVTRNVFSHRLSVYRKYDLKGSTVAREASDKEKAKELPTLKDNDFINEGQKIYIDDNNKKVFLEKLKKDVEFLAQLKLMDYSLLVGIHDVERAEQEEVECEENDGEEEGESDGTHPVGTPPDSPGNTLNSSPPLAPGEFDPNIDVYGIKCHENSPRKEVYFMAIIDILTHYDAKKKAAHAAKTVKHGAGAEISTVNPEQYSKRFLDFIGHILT
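Compounds were pin-transferred onto PI5P4Kalpha and substrate in HEPES pH 7.4 buffer with EGTA, CHAPS and 5% DMSO. ATP (5 microM final) started the reaction, which ran 60 minutes at room temperature before ADP-Glo detection.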
G9a inh: inhibitors of human histone lysine methyltransferase G9a; G9a H3K9 monomethylation, AlphaScreen, 2 h; Potency, µM (series often up to 102 µM), hits mostly inhibitors; hit rate 8.8% among 350,000; AID 504332; also: nearly all actives have a fitted effect of over 75% in size
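G9a (20 nM) preincubated 15 min RT with compounds, then 500 nM biotinylated H3K9 peptide and 20 uM SAM added; 2 h RT reaction. Monomethyl-H3K9 product detected by AlphaScreen with anti-H3K9me1 antibody, streptavidin donor and anti-rabbit IgG acceptor beads.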
Hits are given with their value; . = inactive; ? = inconclusive; / = no result given; [ ] = dose if it differs, or a comment. Rows were chosen to be rich in hits. Some 12% of all compounds tested hit in one or more screens of this group. Unless noted, calls follow the shape of the dose curve; as a rule, active = well fitted curve in the direction sought with a large enough effect; inconclusive = small, poorly fitted or top-dose-only effect, or another doubt; inactive = no such curve, though single readings can be large; an effect the other way counts as inactive or inconclusive.

SMILES	BAZ2B inh	PLK1 PBD inh	JMJD2A Tudor inh	HP1b chromo inh	PI5P4Ka inh	G9a inh
N#CC(c1ccccc1)N(CCCCl)C(=O)c1ccccc1 (centres undefined)	.	.	.	.	.	45µM
COc1ccc(C2/C(=C(/O)c3ccc(C)cc3)C(=O)C(=O)N2C)cc1 (centres undefined)	.	.	.	.	.	?
Cc1ccc(C(=O)Nc2cccc(C(=O)OCc3cc(=O)n4nc(C5CC5)sc4n3)c2)cc1	.	/	.	.	/	.
CC(=O)Nc1ccc(N2CCCC(C)C2)c([N+](=O)[O-])c1 (centres undefined)	35µM	.	?	?	.	?
COC(C)(C)CCCC(C)C/C=C/C(C)=C/C(=O)O (centres undefined)	/	/	/	/	/	.
COc1ccc(NC2CCCCC2NS(=O)(=O)c2ccc(C)cc2)cc1 (centres undefined)	50µM	.	?	?	.	14µM
COc1ccc(C(=O)Nc2ccc(Nc3ccccc3)cc2)cc1[N+](=O)[O-]	?	.	35µM	?	.	?
O=C(N/N=C/c1ccc(O)cc1)c1cc[n+](Cc2ccccc2)cc1	.	.	.	.	.	?
C[C@H](NC(=O)C1CCN(S(=O)(=O)c2ccccc2)CC1)C(=O)NCc1cccnc1	/	.	/	/	.	/
Clc1ccc(CN2CCC(Cc3ccccc3)CC2)cc1	31.6µM	.	20µM	?	.	4.47µM
CCOc1ccc(/C=C2\NC(=S)NC2=O)cc1	.	.	.[11.4 µM]	.	.	44.7µM
CCn1c(C(=O)NCc2ccccc2Br)cc2oc3ccccc3c21	.	/	.	.	/	.
CN(Cc1nccs1)C(=O)CC1C(=O)NCCN1Cc1ccc(-c2ccccc2)cc1 (centres undefined)	.	27µM	?	.	.	?
CC(=O)OC/C=C(C)/C=C/C=C(C)/C=C/C1=C(C)CCCC1(C)C	/	/	/	/	/	.[2.33 µM]
COc1cccc(N2CCN(S(=O)(=O)c3ccc4[nH]c5c(c4c3)CCCC5)CC2)c1	?	/	?	.	/	?
CN(c1cc(Cl)c2c(c1)OCO2)c1cc2c(c3c1ccn3C)C1CCC2C1 (centres undefined)	/	.	/	/	.	/
COc1ccccc1C(=O)NC1(C(F)(F)F)C(=O)Nc2c1c(=O)[nH]c(=O)n2-c1ccc(F)cc1 (centres undefined)	.	/	.	.	/	.
C=C1OC(CO)(n2cnc3c(N)ncnc32)C(O)C1O (centres undefined)	/	/	.	.	/	.
Cc1cn([C@H]2C[C@H](O)[C@@H](/C=C/C(=O)NCCc3ccc4c(c3)OCO4)O2)c(=O)[nH]c1=O	/	.	/	/	.	/
C/C(=N\NC(=O)C(=O)Nc1cccc(C(F)(F)F)c1)c1ccc(Cl)s1	.	.	.	.	.	.
CC1=NN(c2ccc(C)cc2C)C(=O)C1C(c1ccccc1)C1C(=O)N(c2ccc(C)cc2C)N=C1C (centres undefined)	56.2µM	18.9µM	?	.	.	?
COC(=O)Nc1sc2c(c1C(N)=O)CCC(C)C2 (centres undefined)	.	?	.	.	.	14.1µM
COc1cc(OC)cc(C(=O)Nc2cccc(C(C)=O)c2)c1	.	.	.	.	.	.[12.7 µM]
[O-]/[N+](=C/c1ccc(F)cc1)c1ccc(Cl)cc1	.	?	.	.	.	11.2µM
Cn1c(SCC(=O)NCc2cccs2)nnc1-c1ccc(O)cc1	.	24µM	?	.	.	.
SMILES	BAZ2B inh	PLK1 PBD inh	JMJD2A Tudor inh	HP1b chromo inh	PI5P4Ka inh	G9a inh
N#Cc1ccc(C(=O)N2CCC3CC2c2cc(N4CCCCC4)ccc23)cc1 (centres undefined)	/	.	/	/	.	/
COc1ccc(Cl)cc1NC(=S)NNC(=O)c1cccnc1	.	.	.	.	.	25.1µM
Cc1ccc(-n2c(CNc3ccc(C)c(Cl)c3)n[nH]c2=S)cc1	?	.	?	.	.	50µM
O=C(OCC(=O)c1ccc(Cl)s1)c1ccccn1	56.2µM	.	31.6µM	.	.	.
C#CCOCCOCCOCCNc1nc(N2CCOCC2)nc(N2CCN(C(=O)[C@H](CCC(=O)O)n3cc(C(N)Cc4ccc(O)cc4)nn3)CC2)n1 (some centres undefined)	.	.	89.1µM	.	.	.[12.7 µM]
NC(=O)c1ccsc1NC(=O)CCS(=O)(=O)c1ccc(Cl)cc1	.	?	.	.	.	35µM
CC(NC(=O)CCCCCN1C(=O)c2ccccc2C1=O)c1ccc2c(c1)CCCC2 (centres undefined)	.	.	.	.	/	8.9µM
Cc1cc(C)cc(C(=O)NC(CC(N)=O)c2ccc(N3CCC(Br)CC3)c([N+](=O)[O-])c2)c1 (centres undefined)	.	.	.	.	.	?
CCOC(=O)Cc1csc(NC(=O)c2ccc(C)o2)n1	.	.	.	.	/	?
Cc1c(-c2ccc(Cl)cc2)oc(=O)c2c(N)n(-c3ccccc3)nc12	50µM	.	.	.	.	.
CCC(=O)Nc1cccc(-c2nnc(SCC(=O)c3ccccc3)n2C)c1	/	26.7µM	39.8µM	?	.	?
O=C(Nc1ccc2c(c1)OCCO2)C(C1CC1)n1c(=O)c(-c2cc3ccccc3[nH]2)nc2ccccc21 (centres undefined)	/	.	/	/	.	/
COc1ccccc1-c1nnc(SCC(=O)NC2CCCCC2)o1	.	27µM	?	.	.	.
CC12CCC(=O)N1C(C(=O)Nc1nc(-c3ccccc3Cl)cs1)CS2 (centres undefined)	.	.	.	.	.	50µM
CCCCn1c(N)c(N(CCOC)C(=O)CN2c3ccccc3CC2C)c(=O)[nH]c1=O (centres undefined)	.	.	.	.	.	20µM
O=[N+]([O-])c1ccc(NC(=S)N2CCc3ccccc32)cc1	?	.	?	.	.	35µM
Cc1[nH]nc2c1C(c1ccc(F)cc1)C(C#N)=C(N)O2 (centres undefined)	/	.	.[11.4 µM]	.	.	.
COc1ccc(C2=NOC3(CC(=O)N(c4ccc5ccccc5c4)C3=O)C2)c(OC)c1 (centres undefined)	?	.	50µM	.	/	?
COc1ccc(CNCC(O)COc2ccc(C(C)(C)c3ccccc3)cc2)cc1 (centres undefined)	39.8µM	.	10µM	?	.	.[2.33 µM]
CC1CCc2cc(F)ccc2N1C(=O)c1cccnc1 (centres undefined)	.	.	.	.	.	/
C/C(=C\C(=O)c1ccccc1)Nc1ccc(O)cc1	?	.	?	.	.	28µM
COc1ccc2cc(C3CC(c4cccs4)=NN3S(C)(=O)=O)c(Cl)nc2c1 (centres undefined)	.	6.7µM	?	.	.	.
Cc1ccc(C(C)C)cc1OCCCCN1CCCC1	50µM	.	18µM	?	.	10µM
CCOC(=O)c1c(/N=C/c2cc(C)ccc2O)sc2c1CCN(C)C2	?	.	45µM	?	.	?
Clc1ccc(Cl)c(OCCN2CCCC2)c1	?	.	32µM	?	.	50µM
SMILES	BAZ2B inh	PLK1 PBD inh	JMJD2A Tudor inh	HP1b chromo inh	PI5P4Ka inh	G9a inh
NC(=O)CC[C@H](NC(=O)c1ccc(F)cc1)C(=O)OCC(=O)NCc1ccc(F)cc1	.	?	14µM	.	.	.
Nc1nnnn1/N=C/c1ccccc1	.	.	?	.	.	.
Oc1ccc(C[C@H]2CNC(=S)N2CC2CCCN2C[C@H](Cc2ccc(O)cc2)N2C[C@H](Cc3ccccc3)N(CCc3ccccc3)C2=S)cc1 (some centres undefined)	/	.	.	.	.	/
Cc1ccc(C)c(N2CCN(C(=O)c3c4c(nc5ccccc35)C(=O)N(C3CCCCC3)C4)CC2)c1	.	/	.	.	/	.
O=C(COC(=O)Cc1n[nH]c(=O)c2ccccc12)NNC(=O)c1ccc(Cl)cc1	.	.	.	.	?	.[12.7 µM]
CCOc1ccc(-c2c(C)sc3nc[nH]c(=O)c23)cc1	.	.	89µM	.	.	.
O=[N+]([O-])c1ccccc1CNC1CCCc2ccccc21 (centres undefined)	56.2µM	.	28.2µM	?	.	?
